Source: PubChem BioAssay
Hits are enriched below; roughly 3.5% of the tested compounds scored in any of these assays.
MITF inh: blocks human microphthalmia-associated transcription factor. O75030. AlphaScreen MITF homodimerization, bead proximity signal. inhibition, % at 2.6 µM. 650,000 compounds, 0.91% hits; in the data active = inhibition above about 50%;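 note: 0% = vehicle wells with protein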
Target sequence (O75030 whole entry, looked up): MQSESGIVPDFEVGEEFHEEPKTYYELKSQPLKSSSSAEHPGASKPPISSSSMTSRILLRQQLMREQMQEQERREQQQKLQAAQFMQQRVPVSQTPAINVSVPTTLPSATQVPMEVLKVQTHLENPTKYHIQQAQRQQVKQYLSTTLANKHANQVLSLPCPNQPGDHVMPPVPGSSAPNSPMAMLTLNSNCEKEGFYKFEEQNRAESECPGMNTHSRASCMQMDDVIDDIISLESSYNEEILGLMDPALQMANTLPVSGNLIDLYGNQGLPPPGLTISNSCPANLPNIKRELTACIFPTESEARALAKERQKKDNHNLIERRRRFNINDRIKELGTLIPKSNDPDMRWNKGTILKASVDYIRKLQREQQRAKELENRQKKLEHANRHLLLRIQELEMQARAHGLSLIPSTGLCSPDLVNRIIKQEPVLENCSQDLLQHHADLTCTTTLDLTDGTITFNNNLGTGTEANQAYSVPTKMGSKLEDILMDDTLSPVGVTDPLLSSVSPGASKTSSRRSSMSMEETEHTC
TEAD-YAP inh: TEAD-YAP interaction inhibition; 640,000 compounds, 1.4% hits; HEK-TIYL cells, TEAD-Gal4/YAP UAS-luciferase luminescence; inhibition, % at 9.12 µM; AID 1259422; in the data active = inhibition above about 32%;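 note: 0% = median of test compound wells and 100% = reference inhibitor wells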
FBW7 activator: human FBW7 E3 ligase activation, primary screen. Q969H0. AlphaScreen FBW7–phospho-cyclin E peptide binding, activator screen. normalized activity (activation), % at 26.1 µM. 650,000 compounds, 0.13% hits. AID 1259310; in the data active = normalized activity above about 1.9%;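 note: purified mutant Fbw7 with reduced substrate affinity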
GPR151 activ: human GPR151 activation; Q8TDV0; PathHunter beta-arrestin GPR151 cells, luminescence; activation, % at 11.2 µM; 650,000 compounds, 1% hits; AID 1508602; in the data active = activation above about 4.9%;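 note: 0% = median of compound wells and 100% = cells with positive control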
* marks the source's active call; other numbers are inactive results; ! = not active in a repeat.

SMILES	MITF inh	TEAD-YAP inh	FBW7 activator	GPR151 activ
O=C(COc1ccc(Cl)cc1)Nc1nccs1	1	19	0	-3
CCCc1ccc(-c2ccc(C(=O)OCc3ccco3)cc2)nc1	1	52*	0	-2
COc1cccc(C2(CC(=O)N3CCOCC3)CC(=O)N(CCN(C)C)C2=O)c1 (stereo unspecified)	6	9	2.0*	-1
C/C(=C\c1ccccc1)CN1CCC(C(=O)N2CCCC2)CC1	37	12	0	2
Cc1ccc(C(C[N+](=O)[O-])c2c[nH]c3ccccc23)o1 (stereo unspecified)	0	54*	0	-1
COc1cc(C2C=C(c3ccc(C)cc3)Nc3ncnn32)cc(OC)c1OC (stereo unspecified)	8	62*	0	-2
CCN(CC)C(=O)C1CCCN(c2nc(NCc3nc4ccccc4[nH]3)c3ncn(-c4ccccc4)c3n2)C1 (stereo unspecified)	7	72*	0	0
Cc1ccc(-c2nnc(C3CCN(S(=O)(=O)c4cccc(C#N)c4)CC3)o2)cc1	13	1	0	1
Clc1cccc(-c2cnc3ccc(NC4CCOCC4)nn23)c1	-11	34*	0	0
COC(=O)CSC1=C(C#N)C(c2ccc(C)s2)CC(=O)N1 (stereo unspecified)	10	7	0	-1
CC1(C)Cc2ccccc2-c2[nH][nH]c(=O)c21	16	37*	0	-1
COc1cccc(/C=C(/C#N)c2nc(C3CC3)cs2)c1	-1	-56	3.5*	-1
Cc1cccc(NC(=O)c2ccc(C(C)(C)C)cc2)n1	-2	45*	0	-5
Cc1cccc(N2C(=O)NC(=O)/C(=C\c3cccc(O)c3)C2=O)c1	4	-3	0	1
COc1ccc(C(=O)NCCOc2cc(C)cc(C)c2)cc1OC	12	11	0	-1
CCc1ccc2nc(N3CCCC(C(=O)O)C3)sc2c1 (stereo unspecified)	9	58*	0	0
COc1ccc(C2=CC(c3cc(OC)c(OC)c(OC)c3)n3ncnc3N2)cc1OC (stereo unspecified)	2	54*	0	-2
O=c1ncn(C2OC(CO)C(O)C2O)c(=O)[nH]1 (stereo unspecified)	0	74*	0	0
COc1ccc(-c2nc(C(N)=O)c3[nH]c(=O)n(-c4cccc(Cl)c4)c3n2)cc1O	7	63*	0	1
Cc1cccc(NC(=O)c2ccc(N3C(=O)C4C5C=CC(C6CC56)C4C3=O)cc2)c1 (stereo unspecified)	-12	-9	0	-1
CCOc1ccc(C2Oc3c(cc(Br)cc3OC)C=C2[N+](=O)[O-])cc1OC (stereo unspecified)	23	62*	0	-1
COc1ccccc1C(=O)N/N=C/c1ccc([N+](=O)[O-])s1	0	49*	0	-1
CC(C)CC(=O)Nc1cccc(NS(=O)(=O)c2ccc(Cl)cc2)c1	-5	2	0	-1
c1ccc(CCNc2c3c(nc4ccccc24)CCC3)cc1	-14	39*	1	0
C[C@@H]1O[C@@H](OC[C@H]2O[C@@H](Oc3c(-c4ccc(O)c(O)c4)oc4cc(O)cc(O)c4c3=O)[C@H](O)[C@@H](O)[C@@H]2O)[C@H](O)[C@H](O)[C@H]1O	83*	3	0	-1
SMILES	MITF inh	TEAD-YAP inh	FBW7 activator	GPR151 activ
Cc1ccccc1OCc1nc2ccc(-c3cn[nH]c3)cc2c(=O)[nH]1	-1	33*	0	2
COc1cc(C(=O)NCCOc2cc(C)cc(C)c2)cc(OC)c1OC	13	52*	1	-1
CN1C/C(=C\c2ccncc2)C(=O)/C(=C/c2ccncc2)C1	8	95*	0	0
CC(C)c1ccc(Nc2nc(CC(=O)O)cs2)cc1	-4	-20	0	1
Cn1c(CNc2ccc(O)cc2)nc2ccccc21	12	-16	0	-1
COc1cccc(-c2cc(N)n(S(=O)(=O)c3cccc([N+](=O)[O-])c3)n2)c1	5	9	0	0
Cc1ccc(C(=O)c2ccc(N)cc2)cc1C	34	52*	0	2
Cc1cc(C=O)c(C)n1-c1ccc(C(=O)O)c(Cl)c1	70*	10	0	0
CCN1CCN(C(c2cccnc2)c2ccc3cccnc3c2O)CC1 (stereo unspecified)	68*	15	0	-1
Cc1ccc(/C=C2/CN(C)C/C(=C/c3ccc(C)o3)C2=O)o1	0	2	0	0
CCCNC(=O)C(C)Oc1ccc(Cl)cc1Cl (stereo unspecified)	2	-8	0	0
Cc1cc(C=O)c(C)n1-c1cccc(Cl)c1	6	2	0	2
Cc1ccc(C(=O)Nc2c(C)cc(C)c([N+](=O)[O-])c2C)cc1	-2	-35	0	1
CNC(=O)c1ccccc1Nc1cc(Nc2ccccn2)ncc1C(F)(F)F	-8	83*	0	0
COc1ccc(CNC(=O)c2c(C)[nH]c(C(C)=O)c2C)cc1	11	58*	0	0
CC(C(=O)Nc1cc(F)ccc1F)n1ncn2cccc2c1=O (stereo unspecified)	6	2	0	0
O=c1[nH]c(N/N=C/c2ccccc2O)nc2ccccc12	78*	72*	0	-3
COc1ccc(-n2c(=S)[nH]c3cc(C(=O)Nc4ccc(F)cc4)ccc3c2=O)c(OC)c1	3	71*	0	2
O=C(Nc1ccc(N2CCCCC2)c(C(=O)O)c1)c1ccco1	4	-6	0	0
Cc1nc(C)c(C(=O)NC(C)c2cnn(-c3ccccn3)c2C)s1 (stereo unspecified)	-2	45*	0	3
Cc1ccc(NS(=O)(=O)c2ccc(F)cc2)cc1C	-3	-13	0	-1
O=C(O)C/C(=C\c1ccc(N2CCOCC2)cc1)c1nc2ccccc2s1	-4	75*	0	-1
CNC(=O)c1cc2c(=O)n3cccc(C)c3nc2n(C)c1=N	18	13	1	-2
Cc1cc(C)c2cc(C#N)c(N3CCCN(C(=O)C(F)(F)F)CC3)nc2c1	8	-1	0	0
CC(C)C(=O)NCC1CCC2(CCN(Cc3ccc(C#CC(C)(C)O)cc3)CC2)O1 (stereo unspecified)	-5	51*	0	0
SMILES	MITF inh	TEAD-YAP inh	FBW7 activator	GPR151 activ
O=C(CSc1nc2cc(Cl)ccc2s1)Nc1ccc(Cl)cc1	0	1	0	1
Oc1ccc(-c2cnn3c(NCc4ccc5c(c4)OCO5)ccnc23)cc1	-8	-3	0	0
NNC(=O)c1c(N)n(-c2ccc3ccccc3c2)c2nc3ccccc3nc12	-3	47*	1	0
COc1ccc(CN2CCC(C(=O)NCCc3ccccc3)CC2)cc1	36	0	0	1
CC(=O)NCc1ccc(-c2csc(N)n2)cc1	-5	13	0	2
O=S(=O)(c1cccc(Cl)c1)N1CCN(c2ncnc3c2nnn3Cc2ccccc2)CC1	11	2	0	-1
Cc1nc(C)n(-c2ccc(Nc3ncc4ccc(-c5cn[nH]c5)cc4n3)cc2)n1	11	73*	0	-1
